D3 ag: qHTS of D3 Dopamine Receptor Agonist: qHTS. D(3) dopamine receptor (Homo sapiens), P35462. D3R DiscoveRx beta-arrestin cells, luminescence, 90 min. max activation, %. hit rate 0.58% among 410,000; in the data active means max activation above about 30%
Target sequence (P35462 whole entry, looked up): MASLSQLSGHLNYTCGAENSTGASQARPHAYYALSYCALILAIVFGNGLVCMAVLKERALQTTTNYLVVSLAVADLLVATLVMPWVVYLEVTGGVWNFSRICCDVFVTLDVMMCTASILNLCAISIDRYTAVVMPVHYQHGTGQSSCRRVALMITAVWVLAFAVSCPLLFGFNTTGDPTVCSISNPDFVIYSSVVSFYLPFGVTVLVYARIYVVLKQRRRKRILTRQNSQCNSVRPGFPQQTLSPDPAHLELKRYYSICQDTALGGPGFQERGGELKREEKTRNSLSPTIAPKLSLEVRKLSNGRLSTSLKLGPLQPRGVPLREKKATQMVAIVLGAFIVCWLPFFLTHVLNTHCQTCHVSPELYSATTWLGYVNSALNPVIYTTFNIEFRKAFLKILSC
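Agonist-mode cell screen: cells plated at 1500/well and incubated overnight at 37 °C, then exposed to library compounds for 90 min at 37 °C. Detection reagent was added for 30–60 min at room temperature, and luminescence was read.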
D3 antag: qHTS of D3 Dopamine Receptor Antagonist: qHTS; D(3) dopamine receptor (Homo sapiens), P35462; D3R cells, DiscoveRx beta-arrestin luminescence, antagonist mode; hits give low values; max response, negative = inhibition, %; hit rate 2.5% among 360,000; in the data active means max response below about -50%
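Cells plated overnight at 1500 cells/well, then exposed to library compounds with dopamine controls for 90 minutes at 37 degrees C. DiscoveRx reagent added for 30–60 minutes at room temperature; luminescence read, quantitative HTS format.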
D1 PAM: Potentiators of Human D1 Dopamine Receptor: qHTS. D(1A) dopamine receptor (Homo sapiens), P21728. HEK293 TREx D1 cells, calcium flux, dopamine EC20 potentiation. potentiation, % at 10 µM. hit rate 0.036% among 360,000. AID 504651, 2011; in the data active means potentiation above about 30%
D1 ag: Allosteric Agonists of the Human D1 Dopamine Receptor: qHTS; activation, % at 2 µM; hit rate 1% among 360,000; HEK293 T-REx D1 cells, calcium flux, agonist mode; D(1A) dopamine receptor (Homo sapiens), P21728; in the data active means activation above about 30%
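Inducible HEK293 T-REx D1 cells, force-coupled to calcium signalling, were plated at 4000 cells/well with tetracycline and held overnight at 30 C. After no-wash calcium dye loading, compound-evoked calcium rise over 180 s flagged agonists.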
D1 antagonist: Antagonist of Human D 1 Dopamine Receptor: qHTS. D(1A) dopamine receptor (Homo sapiens), P21728. HEK293 TREx D1 cells, calcium flux, dopamine EC80; hits give low values. activity change, negative = inhibition, % at 10 µM. hit rate 3.2% among 360,000. AID 504652, 2011; in the data active means activity change below about -30%
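Calcium flux readout: force-coupled, inducible Hek293 Trex D1 line, cells induced overnight at 30 C with tetracycline, dye-loaded 30–90 min at RT. Antagonism scored against EC80 dopamine challenge given 180 s after compound.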
Hits are given with their value; - = inactive; ? = inconclusive; . = no result given; ! = not active in a repeat. Rows were chosen to be rich in hits. Some 6% of all compounds tested hit in one or more screens of this group.

SMILES	D3 ag	D3 antag	D1 PAM	D1 ag	D1 antagonist
CNC(=O)N(O)C1N(/N=C/c2ccc(N(C)C)cc2)C(=S)SC1(C)C (centres undefined)	-	-	-	-	-
COc1ccc(-c2[nH]c(-c3cccc(OC)c3)nc2SCC(=O)Nc2ccc3c(c2)OCO3)cc1	-	.	-	-	-
COC(=O)C1CCN(Cc2cc(=O)oc3cc(C)c(Cl)cc23)CC1	95	-	-	-	-
CCc1nnc(NS(=O)(=O)c2ccc(NC(=O)c3ccc(Cl)cc3)cc2)s1	-	-	-	-	-
Cc1ccccc1CNC(=O)C(=O)NCC(c1ccco1)S(=O)(=O)c1ccc(F)cc1 (centres undefined)	-	.	-	-	.
CCOC(=O)c1sc(NC(=O)CSc2nc(C)cc(C)c2C#N)c(C#N)c1C	-	-	-	-	-
COc1ccc(-c2ccc(C(=O)O)c(=O)[nH]2)cc1	-	-	-	-	-30
CNC(=O)C1CCC(Cn2c(=O)c3sccc3n(Cc3ccccc3)c2=O)CC1 (centres undefined)	-	.	-	-	-
CCc1cc(C(=O)OC)c(NC(=O)CN2CCN(C(=O)c3ccco3)CC2)s1	-	-	-	116	-47
O=C(c1ccccc1NS(=O)(=O)c1ccc(Br)cc1)N1CCOCC1	-	-	-	-	-33.0
CCOC(=O)c1c(-c2ccccc2)oc2ccc(NS(=O)(=O)c3cc(C)c(C)cc3C)cc12	-	.	-	-	-
O=S(=O)(c1ccc(Br)cc1)c1nc(-c2ccco2)oc1SCc1ccccc1Cl	-	.	-	-	-
COC1=CC(=O)c2ccccc2C1=O	-	-70.7	.	.	.
COc1ccc(C)cc1S(=O)(=O)NCC(c1cccs1)S(=O)(=O)c1ccc(C)cc1 (centres undefined)	-	.	-	-	.
CCN(CC)CCOC(=O)c1ccc(NC(=O)Cn2ncc3c2-c2cc(C)ccc2OC3)cc1	-	.	-	-	-
O=C(Nc1ccc(Cl)cc1)Nc1ccc(Cl)c(C(F)(F)F)c1	-	.	.	.	.
CCOC(=O)c1cc(-c2ccccc2)n(CCCC(=O)Nc2ccc(C)cc2C)c1C	-	.	-	-	-
CCCCN(Cc1cccs1)S(=O)(=O)c1cc(-c2cc(C)no2)ccc1C	-	.	-	-	-
CCN(c1ccccc1)S(=O)(=O)c1ccc(Cl)c(NC(=O)CNCc2ccccc2OC)c1	-	-66	.	.	.
CC1Cc2ccccc2N1C(=O)Cn1cc(C(F)(F)F)ccc1=O (centres undefined)	-	-117.0	.	.	.
Cc1cccc(S(=O)Cc2ccc(C(=O)NC3CCN(Cc4ccccc4)CC3)o2)c1 (centres undefined)	-	-67	-	-	-
O=C1CC(c2ccccc2)Oc2ccccc21 (centres undefined)	-	?	.	.	.
COc1ccc2c(CNC3CCCCCC3)c(C(=O)O)n(Cc3ccc(C)cc3)c2c1	-	.	-	-	-
CCCCC(c1nnnn1CC1CCCO1)N1CCN(Cc2ccccc2)CC1 (centres undefined)	-	-78.4	-	-	-
O=C(O)c1ccccc1C(=O)O	-	-	-	-	.
SMILES	D3 ag	D3 antag	D1 PAM	D1 ag	D1 antagonist
OCCN1CCN(C(=S)c2ccc(Cl)cc2)CC1	-	-	-	-	-
O=C(NC1CCSc2ccccc21)c1ccccc1F (centres undefined)	-	-	-	-	-
Cc1ccc2c(c1)c(=O)c1ccccc1n2CCCC(=O)Nc1cc(Cl)ccc1C	-	.	-	-	-
O=c1c2cc(NC(=S)NCCN3CCCCCC3)ccc2nc2n1CCCCC2	-	-	-	-	-
CNc1ccc2c3c(cccc13)C(=O)N(C)C2=O	-	-	-	338	-38
COc1ccccc1-c1noc(CCCC(=O)Nc2cccc(C(F)(F)F)c2)n1	-	.	-	-	-
O=C(CCN1CCOCC1)Nc1ccc(F)cc1	-	-	-	-	-
O=C(Nc1ccc([N+](=O)[O-])cc1)c1ccccc1F	-	?	-	-	-
Oc1c(Br)cc(Br)cc1C=Nc1ccc2c(c1)OCO2	-	-128	-	-	-
Cc1ccc(NC(=O)C(=O)NCC(c2cccnc2)N2CCN(c3ccccc3F)CC2)cc1Cl (centres undefined)	-	.	-	-	-
Cc1ccc(-c2nc(CS(=O)(=O)CC(=O)NCCc3ccccc3)c(C)o2)cc1	-	.	-	-	-
O=C(CSc1nnc(-c2ccccc2)c(-c2ccccc2)n1)NC1CCCC1	-	.	-	-	-
Cc1ccccc1OCC(=O)Nc1ccc(Cc2ccncc2)cc1	-	?	-	-	-43.7
NCCCC[C@@H]1NC(=O)c2cc([N+](=O)[O-])cc(I)c2SC[C@@H](C(N)=O)NC(=O)[C@H](Cc2ccc(O)cc2)NC1=O	-	-	-	-	-
c1ccc(-n2nnnc2NCCc2c[nH]c3ccccc23)cc1	-	-52	-	-	-
COc1ccc(C(=O)n2nc(-c3ccco3)nc2NCc2cccs2)cc1OC	-	.	-	-	-
CC(C)OCc1cc(CN2CCN(c3cccc(C(F)(F)F)c3)CC2)c(O)c2ncccc12	-	.	-	-	-
CCC(=O)Nc1nnc(/C=C/c2ccc(OC)cc2)s1	-	-	-	-	-48
O=C(O)CN1C(=O)/C(=C\c2cccc(OCc3ccccc3)c2)SC1=S	-	-	-	-	-
O=C(CSc1nc2c([nH]c3ccccc32)c(=O)n1-c1ccccc1F)Nc1cccc(Cl)c1	-	.	-	-	-
CCOc1ccc(CCNC(=O)COC(=O)c2ccc(OC(C)C)cc2)cc1OCC	-	-53	-	-	-
COc1ccc(-c2ccc(-c3noc(-c4ccco4)n3)c(OC)n2)cc1	37	-	-	-	-
COc1ccnc(N2CCN(c3ccc(Cl)cc3)CC2)c1C#N	-	-	-	-	-31
COc1ccc(NC(=S)N(CCC(C)C)C2CCN(C(C)C)CC2)cc1	-	-54	-	-	-
O=S(=O)(c1cccc(F)c1)N1CCC(Oc2ccc(-n3cnnn3)cc2)CC1	-	.	-	-	-30
